In all, about 69,000 compounds went through this assay and about 420 (0.61%) showed an effect of 50% or more. The full list was thinned out, with strong results kept by preference.

For this test, the target named is T1, Histidine--tRNA ligase (Leishmania infantum) (UniProt A4I591).
T1 sequence (whole entry): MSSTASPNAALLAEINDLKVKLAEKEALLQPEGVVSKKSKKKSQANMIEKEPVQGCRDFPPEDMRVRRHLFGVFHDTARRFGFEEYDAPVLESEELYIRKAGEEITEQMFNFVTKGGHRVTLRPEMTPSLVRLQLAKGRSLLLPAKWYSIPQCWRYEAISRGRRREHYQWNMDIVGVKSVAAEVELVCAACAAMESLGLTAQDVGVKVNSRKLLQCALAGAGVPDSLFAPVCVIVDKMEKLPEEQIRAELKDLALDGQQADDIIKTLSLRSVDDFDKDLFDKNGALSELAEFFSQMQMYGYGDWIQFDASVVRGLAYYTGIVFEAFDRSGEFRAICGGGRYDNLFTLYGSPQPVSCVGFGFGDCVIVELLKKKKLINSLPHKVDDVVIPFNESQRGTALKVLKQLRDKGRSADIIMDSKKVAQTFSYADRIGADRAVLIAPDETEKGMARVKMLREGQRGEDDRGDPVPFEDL
Nature of the test: Leishmania infantum Histidine tRNA synthetase (LdHisRS). The class given is functional. The arrangement: scale not given: in the data most compounds retested in dose-response had high values. The following applies: 30 µM.
Turning to `CCN(CCN(C)C)c1nc(CCN)nc2sc(C)c(C)c12`, the Percent Effect worked out at 54%. For `NC(=O)CN1C(=O)CO[C@H]2CN(Cc3ccc(Cl)cc3)C[C@H]21`, the Percent Effect worked out at 10.8%. For the compound `Cc1nnsc1CN1C[C@H]2CC[C@@H]1CN(Cc1ccc(F)cc1)C2`, the Percent Effect came out at 8.33%. On to `Cc1cc(=O)n(C)cc1NC(=O)Cc1cc(F)ccc1F`, for which the Percent Effect came to 107%. With `Cc1cc(C(=O)N2C[C@@H]3CCCO[C@@H]3[C@H](N(C)C(C)C)C2)c(C)[nH]1`, the Percent Effect was determined as 11.5%. The same measure for `CCO[C@H]1CN(CC2CCOCC2)[C@@H]2CCCO[C@H]12`: 7.92%; for `CCS(=O)(=O)c1ccc(N2CCC(N)CC2)cc1`: 11.6%; for `COCc1nc2cc(NCc3sc(C)nc3C)ccc2o1`: 79.5%. The same measure for `CSCC(=O)N1C[C@H]2CC[C@@H]1CN(Cc1ccccc1)C2`: 26.9%. With `CCOCC(O)CNc1cncc(Br)c1` (centres undefined), the Percent Effect was 46.6%. For `CN(C)C(=O)CN1C[C@@H]2CC[C@H](C1)N(Cc1cc(F)ccc1F)C2` the value was 1.91%; for `CN(C(=O)CN1CCc2nn(C)c(=O)cc2C1)c1nccs1`, 65.9%.

Turning to `Cc1ccoc1C(=O)N1CCO[C@H]2[C@H](OCC3CCOCC3)CC[C@@H]21`, the Percent Effect was determined as 7.55%. For the compound `C[C@H](NC(=O)N1CCC(Cc2ccccc2)CC1)C(=O)O`, the Percent Effect came out at -5%. The same measure for `CCN(Cc1ccc(O)c(C(=O)O)c1)CC1CCCO1` (centres undefined): 16.4%. `O=C(N[C@@H]1CN(c2ncccn2)C[C@@H]2CCCO[C@@H]21)c1cccnc1`: the Percent Effect worked out at 2.86%.

On to `COc1cc(CNCCc2cnn(C)c2)cc2c1OCCO2`, for which the Percent Effect worked out at 24.8%. In the case of `Cc1nc(COC[C@@]23CCC[C@@H]2CN(Cc2nccs2)C3)cs1`, the Percent Effect was 15.8%. The same measure for `COc1ccc2c(c1)ncn2C[C@]1(O)CCCN2CCCC[C@@H]21`: 4.2%; for `CCCN(C(=O)c1cnccn1)c1nc2c(s1)CCc1c-2cnn1C`: 94.8%; for `COCCCSc1ccc(NCc2scnc2C)cc1`: 9.09%. For `O=C(NC[C@@]1(COc2cnccn2)C[C@@H](O)[C@@H](O)C1)C1CC1` the value was 5.41%. The same measure for `Cc1cnc2n(c1=O)CC(C(=O)Nc1cccc3cccnc13)CS2` (centres undefined): 67.3%; for `CC(=O)N1[C@H](CN(C)C)C[C@@H]2CN(C(=O)c3ccsc3)CC[C@@H]21`: 15.4%.

As for `Cc1ccccc1CC(C)(C)NC(=O)CCOc1cccc(C(N)=O)c1`, the Percent Effect was 1.3%. For `COc1ccc(CN2C[C@@H]3OCCN(CCN(C)C)[C@@H]3C2)cc1` the value was 15.6%; for `O=C(c1ccc(F)cc1)N1C[C@@H]2CCN(c3cccnc3)C[C@@H]2C1`, 20.6%; for `CNc1cc(-c2cccc(CN)c2)c2cc[nH]c2n1`, 68.7%. Take `O=C1NCCN1C1CCN(Cc2coc(-c3ccc(F)cc3)n2)CC1`: the Percent Effect was 9.82%. For `Cc1noc(C(C)Nc2ccc3c(c2)CCC3)n1` (centres undefined) the value was 9.38%; for `Cc1c(-c2c(-c3ccccc3)ncn2[C@H](CO)C(=O)O)cnn1C`, 7.85%. For `c1cc(-c2ccc3c(c2)CCC32CCNCC2)ccn1` the value was 53.5%; for `CCC[C@@H]1CN(C(=O)c2ccccc2-c2ccccc2)C[C@H]1N(C)C`, 8.57%. Consider `O=C1CC(c2ccccc2C(F)(F)F)c2sc(N3CCOCC3)nc2N1` (centres undefined), for which the Percent Effect was found to be 5%. The same measure for `CC(C)c1nc(CN2CCCCC2)cs1`: 0%. Take `Cc1cc(C)c(CNC(=O)N2CCCC2c2ccccn2)c(=O)[nH]1` (centres undefined): the Percent Effect worked out at 12.3%.

On to `O=C(NCc1ccccn1)[C@]12COC[C@H]1CN(Cc1cccnc1)C2`, for which the Percent Effect was determined as 11.1%. On to `c1cnn(CCCO[C@@H]2CC[C@H]3[C@H]2OCCN3CC2CCOCC2)c1`, for which the Percent Effect came out at 13.9%. For `COCCN1CCC(C)(c2cc(O)[nH]n2)CC1` the value was 50%. The same measure for `CCSCCC(C)NC(=O)Nc1cccn(C)c1=O` (centres undefined): 29.5%. For the compound `CNc1[nH]nc(N)c1C(=O)Nc1ccc(OC)cc1`, the Percent Effect is 27.5%. In the case of `O=C1CCCC2=C1C(c1cccc(F)c1F)Nc1nonc1N2` (centres undefined), the Percent Effect amounted to 6.25%. Turning to `CS(=O)(=O)NC[C@]12COC[C@H]1CN(C(=O)C1CC=CC1)C2`, the Percent Effect stood at -44.5%. Turning to `COCCN1C(=O)C[C@H]2[C@H]1CCN2C(=O)c1ccc[nH]1`, the Percent Effect turned out to be 22.6%. As for `NC(=O)c1cnc2n1CCN(C(=O)c1cccc(Cn3cccn3)c1)C2`, the Percent Effect was 12.6%.

For the compound `COC[C@@]12CCO[C@@H]1CCN(C(=O)CCc1ccccc1Cl)C2`, the Percent Effect was 12.9%.

Regarding `CCN(CCN1CCOCC1)C(=O)c1cccnc1`, the Percent Effect was 5.71%. For `Cn1ccc(C(=O)N2C[C@H]3CCC[C@@]3(COCc3cccnc3)C2)n1` the value was 7.96%; for `CC(C)=CCN1CCN(Cc2nccn2C)[C@H]2CS(=O)(=O)C[C@H]21`, 11.2%; for `CCN1CCc2cc(-c3cncn3CCNC3CCS(=O)(=O)C3)ccc21` (centres undefined), 29.6%. For the compound `O=C(Nc1cnccn1)[C@@H]1COC[C@H]2CN(C3CCC3)C[C@H]21`, the Percent Effect came out at 12.3%. On to `Cc1cc(C)cc(OCCC(=O)NC2CC(=O)N(C)C2)c1` (centres undefined), for which the Percent Effect was 74.7%. As to `O=C(Nc1c(N2CCCC2)cccc1N1CCCC1)c1cnccn1`, the Percent Effect came out at 30.8%. The same measure for `O=C1O[C@@H]2CN(Cc3cc4ccccc4o3)C[C@@H]2N1Cc1ccccn1`: 0%.
